What is called AC50 is the midpoint of the concentration-response curve, whichever way the signal moves.

Calls of active or inactive are those of the source. How the source made its calls: active means hit-call score of the fitted dose curve at least 0.9, where 1 is the maximum; inactive means score below 0.9.

The assay in a line: ATG_GLI_CIS: Attagene CIS-FACTORIAL HepG2 Assay for human Zinc Finger Protein GLI1 (AID 2282945). As to conditions: HepG2, Attagene cis-factorial reporter mRNA, GLI element; actives raise or lower the signal. On the procedure: ATG_CIS is a cell-based, multiplexed-readout assay that uses HepG2, a human liver cell line, with measurements taken at 24 hours after chemical dosing in a 24-well plate.ATG_GLI_CIS is one of 52 assay component(s) measured or calculated from the ATG_CIS assay. It is designed to make measurements of mRNA induction, a form of inducible reporter, as detected with fluorescence intensity signals by Reverse transcription polymerase chain reaction (RT-PCR) and Capillary electrophoresis technology.Data from the assay component ATG_GLI_CIS was analyzed into 1 assay endpoint. This assay endpoint, ATG_GLI_CIS, was analyzed with bidirectional fitting relative to DMSO as the negative control and baseline of activity. Using a type of inducible reporter, measures of mRNA for gain or loss-of-signal activity can be used to understand the reporter gene at the transcription factor-level as they relate to the gene GLI1. Furthermore, this assay endpoint can be referred to as a primary readout, because this assay has produced multiple assay endpoints where this one serves a reporter gene function. To generalize the intended target to other relatable targets, this assay endpoint is annotated to the dna binding intended target family, where the subfamily is zinc finger.
Human liver HepG2 cells are transiently transfected with multiple reporter transcription units (MRTUs) in 6-well plates using FuGene 6 reagent (Roche; 3 ml FuGene/1 mg DNA). The MRTU constructs are regulated by a cis-regulating element (promoter). […] A major difference between the CIS and TRANS system is that in CIS activities of endogenous TFs are measured, whereas the TRANS assay evaluates changes in activities of exogenous, chimeric NR-Gal4 proteins. […] At the end of 24 hour incubation, total RNA was isolated using TriZol reagent (Invitrogen). The isolated RNA is then reverse-transcribed using oligo(dT) primer and Mo-MLV reverse transcriptase (Invitrogen) with DNAse I (Ambion) treatment for 30 min. The one-tenth of the produced cDNA was amplified by PCR using Taq DNA polymerase (Invitrogen) and two reporter sequence-specific primers. The PCR products were fluorescently labeled by primer extension with 6-arboxyfluorescein (6-FAM) 5'-labeled reporter sequence-specific primer (2 min at 95 C, 20 s at 68 C and 10 min at 72 C) and these products were digested with 5U of HpaI (New England Biolabs) for 2h at 37 C. The fragments were purified using Qiaquick PCR columns (Qiagen), analyzed on an ABI 3130xL genetic analyzer (Applied Biosystems) with peak positions identified by using a set of X-rhodamine (ROX)-labeled MapMarker1000 molecular weight standards (BioVentures). The raw capillary electrophoresis data was processed using Attagraph software (Attagene).
Consider `C#C[C@]1(O)CC[C@H]2[C@@H]3CCC4=Cc5oncc5C[C@]4(C)[C@H]3CC[C@@]21C`, for which the AC50 is 60.9 µM (active).
On to `O=C1CCc2ccccc2O1`, for which the outcome was inactive.
On the same count and under the same terms, in the case of `CSc1nnc(C(C)(C)C)c(=O)[nH]1` it was “inactive”; in that of `CC(=O)Nc1ccc(CC(=O)O)cc1`, “inactive”; in that of `CN1[C@@H]2CC(OC(=O)[C@H](CO)c3ccccc3)C[C@H]1[C@@H]1O[C@@H]12` (stereo not given in full), “inactive”.
Same read-out and setting: then `CCCCCCC#CC(=O)OC`, with “inactive”; and `CNC[C@H](O)c1cccc(O)c1`, with “inactive”.
The same measure, in the same setting: then `O=C(O)Cc1cccc2ccccc12`, with “inactive”.
For the compound `CCCCC(CC)COC(=O)/C=C\C(=O)OCC(CC)CCCC` (stereo not given), the result was inactive.
Regarding `CC(C)(C#N)c1cc(Cn2cncn2)cc(C(C)(C)C#N)c1`, the result was inactive.
The same measure, in the same setting: then `CC(C)C1CCC(O)CC1` (stereo not given), with “inactive”; and `CCC(C)(O)CCC=C(C)C` (stereo not given), with “inactive”; and `Cc1c(Cl)c(=O)oc2cc(O)ccc12`, with “inactive”.
On to `Clc1ccc(Cl)c(Cl)c1Cl`, for which the outcome was inactive.
Same read-out and setting: in the case of `CC(=O)OCCC(C)CC(C)(C)C` (stereo not given) it was “inactive”.
Same read-out and setting: then `O=C(O)CCCCCCCC(=O)O`, with “inactive”; and `CCCCNC(=O)NS(=O)(=O)c1ccc(N)cc1`, with “inactive”.
On to `C=CCOC(=O)CCC1CCCCC1`, for which the compound was classed as inactive.
On to `C=CC(C)(O)CCC=C(C)CCC=C(C)C` (stereo not given), for which the AC50 is 178 µM (active).
On to `CCOC(=S)SSC(=S)OCC`, for which the call was inactive.
In the case of `CCCCCCCCCCCCN`, the compound was classed as inactive.
On the same count and under the same terms, then `COc1ccc(Cl)cc1C`, with “inactive”.
Same read-out and setting: then `NCCCCCCN`, with “inactive”; and `CNC(=O)Oc1ccc2c(c1)[C@]1(C)CCN(C)[C@@H]1N2C`, with “inactive”.
Regarding `COC(=O)C1=C(C)NC(C)=C(C(=O)OCCN(C)Cc2ccccc2)C1c1cccc([N+](=O)[O-])c1` (stereo not given), the AC50 is 99.5 µM (active).
On to `COC(=O)OC`, for which the call was inactive.
The same measure, in the same setting: then `O=C(O)COCCN1CCN(C(c2ccccc2)c2ccc(Cl)cc2)CC1` (stereo not given), with “inactive”; and `O=S(=O)(O)c1cccc2c(S(=O)(=O)O)cccc12`, with “inactive”; and `CC(c1cc2ccccc2s1)N(O)C(N)=O` (stereo not given), with “inactive”.
Still for that read-out and setting: then `CC(C)(COC(=O)c1ccccc1)COC(=O)c1ccccc1`, with “inactive”; and `CC1(C)OC[C@@H]2O[C@@]3(C(=O)O)OC(C)(C)O[C@H]3[C@@H]2O1`, with “inactive”; and `c1ccc(CCCc2ccccn2)cc1`, with “inactive”.
Same read-out and setting: then `O=C1C(c2[nH]c3ccc(S(=O)(=O)O)cc3c2O)=Nc2ccc(S(=O)(=O)O)cc21`, with “inactive”.
Regarding `O=C(O)C[C@H](O)C[C@H](O)/C=C/c1c(C2CC2)nc2ccccc2c1-c1ccc(F)cc1`, the result was inactive.
The same measure, in the same setting: then `c1ccc2c(c1)c1cccc3ccc4cccc2c4c31`, with “inactive”.
The same measure, in the same setting: in the case of `CC(=O)OCc1ccc2c(c1)OCO2` it was “inactive”; in that of `CNCCO`, “inactive”; in that of `COC(C)CCO` (stereo not given), “inactive”.
Same read-out and setting: then `Nc1cc([N+](=O)[O-])ccc1O`, with “inactive”; and `COC(C(=O)O)c1ccccc1` (stereo not given), with “inactive”.

These data come from PubChem BioAssay (EPA / NIEHS).
